Assay results reported in PubChem BioAssay (Tox21).
Inconclusive results are not listed. Calls of active or inactive are those of the source. Unless noted, calls come from the whole dose curve; as a rule, active = well fitted curve in the direction sought with a large enough effect in the repeat runs; inconclusive = weak or mixed curves; inactive = no such curve, though single readings can be large; an effect the other way counts as inactive or inconclusive.

Tests used:
[1] = molecular target: Luciferin 4-monooxygenase (Photinus pyralis) (UniProt P08659); test: qHTS assay to identify small molecule inhibitors of firefly luciferase (AID 1224835); note: series mostly up to about 120 µM; nearly all actives have a fitted effect of over 25% in size
Procedure, shortened: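 Quantitative HTS format; KM concentrations of both substrates. Purified P. pyralis FLuc activity quantified from luminescence images.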

[2] = qHTS assay to identify small molecule agonists of the constitutive androstane receptor (CAR) signaling pathway - cell viability counter screen (AID 1224836); note: series mostly up to about 92 µM; nearly all actives have a fitted effect of over 45% in size
Procedure, shortened: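 Multiplexed viability check: HepG2-CYP2B6-hCAR cells, 15-point compound dosing, 0.75 uM PK11195 final, 23 h at 37 C, CellTiter-Fluor fluorescence.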

[3] = qHTS assay to identify small molecule antagonists of the constitutive androstane receptor (CAR) signaling pathway - cell viability counter screen (AID 1224837); note: series mostly up to about 92 µM; nearly all actives have a fitted effect of over 45% in size
Procedure, shortened: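 To flag cytotoxic false antagonists, HepG2 hCAR/CYP2B6-2.2kb cells were treated 23 hr with 15-concentration compound series and 50 nM CITCO at 37 C/5% CO2; CellTiter-Fluor fluorescence was the measured end point.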

[4] = molecular target: Nuclear receptor subfamily 1 group I member 3 (Homo sapiens) (UniProt Q14994); test: qHTS assay to identify small molecule antagonists of the constitutive androstane receptor (CAR) signaling pathway (AID 1224838);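 note: HepG2 cells stably expressing hCAR with CYP2B6 luciferase reporter stimulated by CITCO; nearly all actives have a fitted effect of over 40% in size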
Procedure, shortened: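 Human hepatoma HepG2 cells expressing hCAR and a CYP2B6 promoter (2.2 kb) luciferase construct; compound titration (15 points) with 50 nM CITCO final, 24 h at 37 C/5% CO2; luminescence via ONE-Glo after 30 min at room temperature.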

[5] = molecular target: Nuclear receptor subfamily 1 group I member 3 (Homo sapiens) (UniProt Q14994); test: qHTS assay to identify small molecule agonists of the constitutive androstane receptor (CAR) signaling pathway (AID 1224839);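 note: HepG2 cells stably carrying human CAR and a CYP2B6 luciferase reporter; series mostly up to about 92 µM; nearly all actives have a fitted effect of over 15% in size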
Procedure, shortened: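 Using human hepatoma HepG2 cells engineered with hCAR and a CYP2B6-2.2kb reporter, 15-concentration compound series were incubated 24 h alongside PK11195 at 0.75 uM final, with luminescence quantified afterwards.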

[6] = qHTS assay to identify small molecule antagonists of the estrogen related receptor signaling pathway with the pleiotropic PPARgamma coactivator (PGC) from Tox21 10K library - cell viability counter screen (AID 1224840; active = well fitted cell-killing curve with a large enough effect in the repeat runs, not every such curve was filed as active; note: nearly all actives have a fitted effect of over 40% in size)
Procedure, shortened: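 Seeded PGC/ERR cells (2,000/well, 6 h, 37 C/5% CO2) get compound by pin tool; 17.5 h incubation at 37 C; CellTiter-Fluor added, 30 min, fluorescence measured.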

[7] = qHTS assay to identify small molecule agonists of the hypoxia (HIF-1) signaling pathway - cell viability counter screen (AID 1224844; calls by dose curve; note: nearly all actives have a fitted effect of over 50% in size)
Procedure, shortened: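 HRE-bla ME-180; 0.5% dFBS; cpd 17 h, 37C, 5% CO2; CellTiter-Glo lum., 30 min RT, post-FRET read, same wells.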

[8] = qHTS assay to identify small molecule agonists of H2AX - cell viability counter screen (AID 1224847; calls by dose curve; note: top concentration of the series differs between compounds; nearly all actives have a fitted effect of over 30% in size)
Procedure, shortened: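 After overnight plating of 1000 CHO-K1 cells per well, a 15-concentration compound series was applied for 3 hr at 37C. Luminescence from CellTiter-Glo, read following 30 min at room temperature, reflected cell viability.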

[9] = qHTS RealTime-Glo MT Cell Viability Assay in HepG2 cells - 24 hour (AID 1224867); note: nearly all actives have a fitted effect of over 50% in size
Procedure, shortened: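 HepG2 cells (600/well) were dispensed with RealTime-Glo reagents, incubated 5 h at 37 °C, then treated with compounds in DMSO for up to 40 h. Nonlytic NanoLuc luminescence reflecting viable cells was read at each stated time point.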

[10] = qHTS RealTime-Glo MT Cell Viability Assay in HEK293 cells - 32 hour (AID 1224868); note: top concentration of the series differs between compounds; nearly all actives have a fitted effect of over 50% in size
Procedure, shortened: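 HEK293 cells seeded with NanoLuc/prosubstrate reagent, rested 5 h at 37 C, then dosed and kept at 37 C up to 40 h. Nonlytic real-time luminescence from viable cells read at 0, 8, 16, 24, 32 and 40 h.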

[11] = qHTS RealTime-Glo MT Cell Viability Assay in HepG2 cells - 40 hour (AID 1224870); note: nearly all actives have a fitted effect of over 50% in size
Procedure, shortened: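 HepG2 cells mixed with RealTime-Glo MT reagents (NanoLuc plus cell-permeant prosubstrate) were seeded at 600 cells/well, incubated 5 h at 37 C/5% CO2, then pinned with compounds in DMSO; nonlytic luminescence tracked viability during 40 h treatment.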

[12] = A CellTox Green Cytotoxicity Assay to monitor cytotoxicity in HEK293 cells - 40 hour (AID 1224871); note: nearly all actives have a fitted effect of over 45% in size
Procedure, shortened: (§1)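 Tox21 screen in HEK293: membrane-impermeant cyanine dye fluoresces on binding dead-cell DNA; compound pinned 5 h post-seeding, plates held at 37 C, signal read repeatedly through 40 h.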

[13] = molecular target: Thyrotropin receptor (Homo sapiens) (UniProt P16473); test: qHTS assay to identify small molecule agonists of the thyroid stimulating hormone receptor (TSHR) signaling pathway (AID 1224843; calls by dose curve; note: nearly all actives have a fitted effect of over 45% in size)
Procedure, shortened: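 Compounds are titrated over 15 concentrations, in triplicate, onto TSHR-HEK293 cells seeded at 800/well. Plates sit 30 min at room temperature before cAMP-d2 and anti-cAMP cryptate are added; signal is read after a further hour.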

[14] = qHTS assay to identify small molecule agonists of H2AX (AID 1224845; active = well fitted activation curve with a large enough effect in the signal ratio in the repeat runs, not every such curve was filed as active; the % refers to the signal ratio)
Procedure, shortened: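 Wild-type CHO-K1 cells plated overnight, then exposed 3 hr at 37C to compounds at 15 concentrations (0.76% DMSO). Lysed, then HTRF anti-pH2AX(S139)-cryptate/anti-H2AX-d2 detection after 24 hr at room temperature; emissions 665 and 620 nm.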

[15] = qHTS assay to identify small molecule antagonists of the estrogen related receptor signaling pathway with the pleiotropic PPARgamma coactivator (PGC) from Tox21 10K library (AID 1224841; call rule not given here)
Procedure, shortened: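 Test chemicals dissolved in DMSO were applied to pre-incubated (6 h) PGC/ERR cells at 2,000 cells/well for an 18 h, 37 C treatment; reporter luminescence was then read using One-Glo.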

[16] = qHTS assay to identify small molecule agonists of the estrogen related receptor signaling pathway with the pleiotropic PPARgamma coactivator (PGC) from Tox21 10K library (AID 1224842); note: nearly all actives have a fitted effect of over 15% in size
Procedure, shortened: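 PGC/ERR reporter cells (NTP line) were seeded 2,000 per well, rested 6 h at 37 C/5% CO2, then pin-dosed with compounds in DMSO for 18 h at 37 C; luciferase read by One-Glo luminescence after 30 min at room temperature.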

[17] = qHTS assay to identify small molecule agonists of the hypoxia (HIF-1) signaling pathway (AID 1224846; active = well fitted activation curve with a large enough effect in the signal ratio in the repeat runs, not every such curve was filed as active; the % refers to the signal ratio)
Procedure, shortened: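 Reporter induction in HRE-bla ME-180 cells is taken as agonism: cells sit 5 hrs after plating, receive compounds or DMSO only, incubate 17 hrs at 37C under 5% CO2, and are loaded with CCF4-AM for beta-lactamase FRET measurement.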

[18] = qHTS assay to identify small molecule antagonists of the estrogen related receptor (ERR) signaling pathway from Tox21 library (AID 1224848); note: nearly all actives have a fitted effect of over 50% in size
Procedure, shortened: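 First, 2,000 ERR cells per well were plated and held 6 h at 37 C/5% CO2. Next, compounds in DMSO were pinned in and left 18 h at 37 C. Finally, ONE-Glo was added and luminescence read after 30 min at room temperature.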

[19] = qHTS assay to identify small molecule agonists of the estrogen related receptor (ERR) signaling pathway from Tox21 library (AID 1224849; calls by dose curve; note: nearly all actives have a fitted effect of over 15% in size)
Procedure, shortened: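 Tox21 compounds tested for ERR agonism in an NTP reporter cell line: 18 h treatment at 37 C, then ONE-Glo luminescence.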

[20] = A CellTox Green Cytotoxicity Assay to monitor cytotoxicity in HEK293 cells - 0 hour (AID 1224869); note: nearly all actives have a fitted effect of over 50% in size
Procedure, shortened: as §1

Measured: Potency

Nuclear receptor subfamily 1 group I member 3 (Homo sapiens), sequence (Q14994 whole entry, looked up): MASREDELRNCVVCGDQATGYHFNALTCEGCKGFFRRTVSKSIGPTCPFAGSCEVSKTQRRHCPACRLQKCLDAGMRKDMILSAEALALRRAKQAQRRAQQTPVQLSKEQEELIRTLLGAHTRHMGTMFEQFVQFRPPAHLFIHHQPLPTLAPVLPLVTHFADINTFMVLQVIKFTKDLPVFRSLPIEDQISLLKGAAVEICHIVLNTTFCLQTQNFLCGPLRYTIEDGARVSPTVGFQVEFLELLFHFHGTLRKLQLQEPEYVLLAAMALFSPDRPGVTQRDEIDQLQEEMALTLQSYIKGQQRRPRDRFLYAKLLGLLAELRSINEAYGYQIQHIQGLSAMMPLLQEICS
Luciferin 4-monooxygenase (Photinus pyralis), sequence (P08659 whole entry, looked up): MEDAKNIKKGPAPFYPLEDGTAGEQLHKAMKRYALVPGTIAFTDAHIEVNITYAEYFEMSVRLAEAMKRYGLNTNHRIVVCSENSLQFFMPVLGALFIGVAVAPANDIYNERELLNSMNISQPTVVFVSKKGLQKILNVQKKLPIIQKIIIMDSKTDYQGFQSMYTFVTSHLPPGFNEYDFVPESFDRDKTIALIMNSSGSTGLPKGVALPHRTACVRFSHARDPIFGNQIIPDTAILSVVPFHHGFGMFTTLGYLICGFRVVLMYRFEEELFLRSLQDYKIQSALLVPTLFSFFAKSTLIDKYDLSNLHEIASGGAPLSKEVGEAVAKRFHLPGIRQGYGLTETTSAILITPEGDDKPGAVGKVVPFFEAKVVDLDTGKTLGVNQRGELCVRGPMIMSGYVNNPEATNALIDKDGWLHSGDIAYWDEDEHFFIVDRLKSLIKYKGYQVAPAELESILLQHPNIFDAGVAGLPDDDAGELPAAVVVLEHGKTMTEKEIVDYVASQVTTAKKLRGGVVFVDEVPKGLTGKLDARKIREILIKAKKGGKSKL
Thyrotropin receptor (Homo sapiens), sequence (P16473 whole entry, looked up): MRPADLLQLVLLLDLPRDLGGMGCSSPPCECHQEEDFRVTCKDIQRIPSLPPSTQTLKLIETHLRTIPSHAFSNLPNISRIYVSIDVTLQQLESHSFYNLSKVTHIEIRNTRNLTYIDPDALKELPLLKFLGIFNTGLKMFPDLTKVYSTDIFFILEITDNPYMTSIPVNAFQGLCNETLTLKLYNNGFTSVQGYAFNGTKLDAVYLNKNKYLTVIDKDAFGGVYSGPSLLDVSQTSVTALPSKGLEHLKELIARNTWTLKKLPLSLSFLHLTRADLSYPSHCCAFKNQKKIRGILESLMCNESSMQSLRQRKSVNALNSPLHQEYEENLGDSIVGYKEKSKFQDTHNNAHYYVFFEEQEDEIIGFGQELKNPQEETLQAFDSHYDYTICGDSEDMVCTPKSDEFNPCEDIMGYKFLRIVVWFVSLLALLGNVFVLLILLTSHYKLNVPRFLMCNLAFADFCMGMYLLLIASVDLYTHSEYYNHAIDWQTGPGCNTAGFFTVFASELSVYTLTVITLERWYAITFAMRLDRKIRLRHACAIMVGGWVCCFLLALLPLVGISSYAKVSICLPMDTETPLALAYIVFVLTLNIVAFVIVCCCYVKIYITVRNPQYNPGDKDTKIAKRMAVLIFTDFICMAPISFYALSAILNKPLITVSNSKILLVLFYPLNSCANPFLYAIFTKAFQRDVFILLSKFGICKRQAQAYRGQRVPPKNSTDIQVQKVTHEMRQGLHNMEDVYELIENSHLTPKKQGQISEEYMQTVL

COc1cc(-c2ccc(=O)[nH]n2)ccc1OC(F)F
not listed: [13] | [14] | [15] | [16] | [17] | [18] | [19] | [20]
inactive: all other assays above

COc1cc(C(=O)NCc2ccc(OCCN(C)C)cc2)cc(OC)c1OC
not listed: [4] | [15] | [16] | [17] | [18] | [19] | [20]
inactive: all other assays above

O=CN(CCO)CCO
not listed: [4] | [5]
inactive: all other assays above

CCN(CC#N)c1cccc(C)c1
not listed: [4] | [13] | [15] | [16] | [18] | [19] | [20]
inactive: all other assays above

Nc1ccn([C@@H]2O[C@H](CO)[C@@H](O)C2O)c(=O)n1 (some centres not stated)
not listed: [4] | [6] | [13] | [14]
inactive: all other assays above

C[N+]12CCC(CC1)C(OC(=O)C(O)(c1ccccc1)c1ccccc1)C2 (configuration not stated)
not listed: [4] | [7] | [14] | [15] | [17]
inactive: all other assays above

CN(C)CCN(C)CCN(C)C
not listed: [4] | [15] | [16] | [18] | [19]
inactive: all other assays above
